Active and inactive are the calls of the source. Rule for the calls: active = hit-call score of the fitted dose curve at least 0.9, where 1 is the maximum; inactive = score below 0.9.
Assay: ATG_E_Box_CIS: Attagene CIS-FACTORIAL HepG2 Assay for human Enhancer Box (E-box) (AID 2282936)
Conditions: HepG2 E-box cis-reporter transcription, actives raise or lower the signal
Method: ATG_CIS is a cell-based, multiplexed-readout assay that uses HepG2, a human liver cell line, with measurements taken at 24 hours after chemical dosing in a 24-well plate.ATG_E_Box_CIS is one of 52 assay component(s) measured or calculated from the ATG_CIS assay. It is designed to make measurements of mRNA induction, a form of inducible reporter, as detected with fluorescence intensity signals by Reverse transcription polymerase chain reaction (RT-PCR) and Capillary electrophoresis technology.Data from the assay component ATG_E_Box_CIS was analyzed into 1 assay endpoint. This assay endpoint, ATG_E_Box_CIS, was analyzed with bidirectional fitting relative to DMSO as the negative control and baseline of activity. Using a type of inducible reporter, measures of mRNA for gain or loss-of-signal activity can be used to understand the reporter gene at the transcription factor-level as they relate to the gene USF1. Furthermore, this assay endpoint can be referred to as a primary readout, because this assay has produced multiple assay endpoints where this one serves a reporter gene function. To generalize the intended target to other relatable targets, this assay endpoint is annotated to the dna binding intended target family, where the subfamily is basic helix-loop-helix protein.
Human liver HepG2 cells are transiently transfected with multiple reporter transcription units (MRTUs) in 6-well plates using FuGene 6 reagent (Roche; 3 ml FuGene/1 mg DNA). The MRTU constructs are regulated by a cis-regulating element (promoter). […] A major difference between the CIS and TRANS system is that in CIS activities of endogenous TFs are measured, whereas the TRANS assay evaluates changes in activities of exogenous, chimeric NR-Gal4 proteins. […] At the end of 24 hour incubation, total RNA was isolated using TriZol reagent (Invitrogen). The isolated RNA is then reverse-transcribed using oligo(dT) primer and Mo-MLV reverse transcriptase (Invitrogen) with DNAse I (Ambion) treatment for 30 min. The one-tenth of the produced cDNA was amplified by PCR using Taq DNA polymerase (Invitrogen) and two reporter sequence-specific primers. The PCR products were fluorescently labeled by primer extension with 6-arboxyfluorescein (6-FAM) 5'-labeled reporter sequence-specific primer (2 min at 95 C, 20 s at 68 C and 10 min at 72 C) and these products were digested with 5U of HpaI (New England Biolabs) for 2h at 37 C. The fragments were purified using Qiaquick PCR columns (Qiagen), analyzed on an ABI 3130xL genetic analyzer (Applied Biosystems) with peak positions identified by using a set of X-rhodamine (ROX)-labeled MapMarker1000 molecular weight standards (BioVentures). The raw capillary electrophoresis data was processed using Attagraph software (Attagene).
For `CC(=O)O[C@@H]1C[C@@H]2CC[C@@]1(C)C2(C)C`, the outcome was “inactive”.
For `C#CC(C)N(C)C(=O)Nc1ccc(Cl)cc1` (stereo not given), the outcome was “inactive”.
For `[O-]n1ccccc1=S.[O-]n1ccccc1=S.[Zn+2]`, the AC50 was 0.976 µM (active).
For `ON=C1CCCCC1`, the outcome was “inactive”.
For `COCCOC(=O)c1ccccc1C(=O)OCCOC`, the outcome was “inactive”.
In the case of `CCC(C)c1cc([N+](=O)[O-])cc([N+](=O)[O-])c1OC(=O)OC(C)C` (stereo not given), the AC50 is reported as 100 µM (active).
In the case of `CC(C)OCCO`, the outcome is reported as “inactive”.
For `COC(=O)c1cccnc1`, the outcome was “inactive”.
In the case of `COCCOCCOCCO`, the outcome is reported as “inactive”.
In the case of `CCCCCCOC(=O)CCC`, the outcome is reported as “inactive”.
With `[Cl][Au]([Cl])[Cl]` the outcome was “inactive”.
In the case of `COc1ccc(COC(C)=O)cc1`, the outcome is reported as “inactive”.
For `NC(=S)NNC(N)=S`, the outcome was “inactive”.
With `OCCOCCN1CCN(C2=Nc3ccccc3Sc3ccccc32)CC1` the outcome was “inactive”.
In the case of `CCCCCCCCC=CCCCCCCCC1=NCCN1CCO`, the AC50 is reported as 26.7 µM (active).
With `CCCCCCC(C)(C)S` the outcome was “inactive”.
With `Cc1cccc(Nc2ccccc2)c1` the outcome was “inactive”.
In the case of `COC(=O)c1ccc(C)cc1C1=NC(C)(C(C)C)C(=O)N1` (stereo not given) (tested in a mixture with another compound), the outcome is reported as “inactive”.
For `COc1ccccc1N=Nc1c(S(=O)(=O)O)cc2cc(S(=O)(=O)O)cc(NC(C)=O)c2c1O`, the outcome was “inactive”.
For `C=Cc1ccc(C(C)(C)C)cc1`, the outcome was “inactive”.
In the case of `CS(=O)(=O)c1ccc(Cl)cc1`, the outcome is reported as “inactive”.
In the case of `O=C1OC(=O)c2c(Cl)c(Cl)c(Cl)c(Cl)c21`, the outcome is reported as “inactive”.
For `CCOc1ccc(NC(=O)CC(C)=O)cc1`, the outcome was “inactive”.
With `C=CCOC(=O)CCCCCC` the outcome was “inactive”.
With `COc1ccccc1[N+](=O)[O-]` the outcome was “inactive”.
With `CC(C)(C)C1=CC(=O)C(C(C)(C)C)=CC1=O` the outcome was “inactive”.
In the case of `CCCC(=O)OC(C)(C)Cc1ccccc1`, the outcome is reported as “inactive”.
With `C=C(C)CNCC` the outcome was “inactive”.
With `CC(C)=CCCC(C)CC(=O)O` (stereo not given) the outcome was “inactive”.
With `CN1CCOCC1` the outcome was “inactive”.
In the case of `c1ccc2[nH]cnc2c1`, the outcome is reported as “inactive”.
In the case of `O=C1c2ccccc2C(=O)c2c(O)ccc(O)c21`, the AC50 is reported as 3.7 µM (active).
For `O=C1OC(=O)c2c(Br)c(Br)c(Br)c(Br)c21`, the outcome was “inactive”.
With `CCCCCC(C=O)=Cc1ccccc1` the outcome was “inactive”.
With `CCCCC(CC)COC(=O)c1ccc(O)cc1` (stereo not given) the outcome was “inactive”.
In the case of `CC(=O)O[C@@H]1CC2CCC1(C)C2(C)C` (stereo not given in full), the outcome is reported as “inactive”.
With `CC(=O)C(C)O` (stereo not given) the outcome was “inactive”.
In the case of `C[C@H](CCC(=O)NCC(=O)O)[C@H]1CC[C@H]2[C@@H]3[C@H](O)C[C@@H]4C[C@H](O)CC[C@]4(C)[C@H]3C[C@H](O)[C@]12C`, the outcome is reported as “inactive”.
With `Cc1cc(C)nc(NS(=O)(=O)c2ccc(N)cc2)n1` the outcome was “inactive”.
With `Clc1ccc(C(c2ccccc2Cl)C(Cl)Cl)cc1` (stereo not given) the outcome was “inactive”.

From PubChem BioAssay (EPA / NIEHS)
